Measurements: PubChem BioAssay (Tox21)
Results filed as inconclusive are left out. Some compounds were tested as several samples or in several runs, with calls that do not always agree. Activity calls are given as the source filed them. Unless noted, calls follow the shape of the full dose curve.

Key:
[1] = qHTS assay to identify small molecule agonists of the vitamin D receptor (VDR) signaling pathway - cell viability counter screen (AID 743224; active = well fitted curve in the direction sought with a large enough effect in the repeat runs; an effect the other way counts as inactive or inconclusive; also: nearly all actives have a fitted effect of over 50% in size; also: potency is read from the fitted curve at half-maximal effect; as to activity change, negative = cytotoxicity: series mostly up to about 63 µM; % is scaled to controls: 0 for no effect and ±100 for the full control effect)
In short: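 In parallel with the bla FRET readout, cytotoxicity toward VDR-bla cells after 16 h compound exposure was assessed by CellTiter-Glo, with luminescence recorded after a 30 min room-temperature incubation.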

[2] = qHTS assay to identify small molecule antagonists of the vitamin D receptor (VDR) signaling pathway - cell viability counter screen (AID 743225; active = well fitted curve in the direction sought with a large enough effect in the repeat runs; an effect the other way counts as inactive or inconclusive; also: % is scaled to controls: 0 for no effect and ±100 for the full control effect; nearly all actives have a fitted effect of over 50% in size)
In short: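 Same-well multiplex: following 16 h treatment of HEK 293T cells carrying a UAS-driven beta-lactamase reporter with compound and agonist (3 nM final), and a 2 h FRET substrate step, CellTiter-Glo was added and luminescence read after 30 min.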

[3] = qHTS assay to identify small molecule agonists of the NFkB signaling pathway (AID 1159509; active = well fitted curve in the direction sought with a large enough effect in the signal ratio in the repeat runs, not every such curve was filed as active; the % refers to the signal ratio; also: series mostly up to about 61 µM; % is scaled to controls: 0 for no effect and ±100 for the full control effect)
In short: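 Readout: FRET fluorescence, 405 nm excitation, 460/530 nm emission; beta-lactamase expression disrupts FRET. Cells: ME-180 stably carrying NF-kB-driven bla reporter. Compound exposure 5 hr, 37 C, 5% CO2.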

[4] = qHTS assay to identify small molecule agonists of the NFkB signaling pathway - cell viability counter screen (AID 1159515); also: series mostly up to about 61 µM; % is scaled to controls: 0 for no effect and ±100 for the full control effect; nearly all actives have a fitted effect of over 55% in size
In short: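 Plate 2,000 NFkB-bla ME-180 cells/well; incubate overnight. Add compounds, 5 hr at 37 C. Add FRET substrate, 1.5 hr RT. Add CellTiter-Glo, 30 min RT; read luminescence.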

[5] = qHTS assay to identify small molecule agonists of the endoplasmic reticulum stress response signaling pathway (AID 1159516; active = well fitted activation curve with a large enough effect in the signal ratio in the repeat runs, not every such curve was filed as active; the % refers to the signal ratio; also: % is scaled to controls: 0 for no effect and ±100 for the full control effect)
In short: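 Beta-lactamase expression from the ER stress response element in HeLa reporter cells is quantified with the LiveBLAzer B/G FRET substrate, read at 405 nm excitation after 2 hr at room temperature, following 5 hr compound treatment at 37 C.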

[6] = qHTS assay to identify small molecule agonists of the endoplasmic reticulum stress response signaling pathway - cell viability counter screen (AID 1159517); also: nearly all actives have a fitted effect of over 50% in size; also: potency is read from the fitted curve at half-maximal effect
In short: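 Steps: seed 1,500 ESRE-bla HeLa cells per well; incubate overnight at 37 C, 5% CO2; add compounds in DMSO for 5 hr; run FRET substrate 2 hr RT; add CellTiter-Glo, wait 30 min, read luminescence.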

[7] = qHTS assay to identify small molecule antagonists of the retinoid-related orphan receptor gamma (ROR-gamma) signaling pathway - cell viability counter screen (AID 1159520; active = well fitted curve in the direction sought with a large enough effect in the repeat runs; an effect the other way counts as inactive or inconclusive; also: % is scaled to controls: 0 for no effect and ±100 for the full control effect; nearly all actives have a fitted effect of over 50% in size)
In short: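 Tet-on ROR gamma CHO cells were given compounds for 2 hr, then doxycycline hyclate at 1 uM final, and incubated 16 hr at 37 C. Viability was measured as ATP content by CellTiter-Glo luminescence.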

[8] = biological target: Nuclear receptor ROR-gamma (Homo sapiens) (UniProt P51449); experiment: qHTS assay to identify small molecule antagonists of the retinoid-related orphan receptor gamma (ROR-gamma) signaling pathway (AID 1159521; active = well fitted curve in the direction sought with a large enough effect in the repeat runs; an effect the other way counts as inactive or inconclusive)
In short: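 Inducible-expression reporter assay: doxycycline (1 uM final) switched on RORγ in CHO cells bearing a ROR response element-luciferase construct, with test compounds present from 2 h beforehand. Decreased luminescence after 16 h defined antagonist activity.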

[9] = qHTS assay to identify small molecule agonists of the AP-1 signaling pathway - cell viability counter screen (AID 1159525); also: nearly all actives have a fitted effect of over 55% in size
In short: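 Same-well cytotoxicity counter screen of the Tox21 10K library in ME-180 cells. The readout is ATP-dependent luminescence after 5 h compound treatment. Data are normalised to DMSO and tetra n-octyl ammonium bromide controls.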

[10] = qHTS assay to identify small molecule agonists of the AP-1 signaling pathway (AID 1159526); also: % is scaled to controls: 0 for no effect and ±100 for the full control effect

ClC1=C(Cl)C2(Cl)C(CBr)CC1(Cl)C2(Cl)Cl (configuration not stated)
34.7 µM (active) and inactive: Potency [1]
inactive: Potency [2] | outcome [3] | outcome [4] | outcome [5] | Potency [7] | Potency [8] | Potency [9]
54.9 µM (active) and inactive: Potency [6]

CC[C@H](N)c1ccccc1
inactive: Potency [1] | Potency [2] | outcome [3] | outcome [4] | outcome [5] | Potency [6] | Potency [7] | Potency [8] | Potency [9] | outcome [10]

BrCC1CO1 (configuration not stated)
inactive: Potency [1] | Potency [2] | outcome [3] | outcome [4] | outcome [5] | Potency [6] | Potency [7] | Potency [8] | Potency [9] | outcome [10]

COc1ccc2c(C(=O)c3ccc(Cl)cc3)c(C)n(CC(=O)O)c2c1
inactive: Potency [1] | Potency [2] | outcome [3] | outcome [4] | outcome [5] | Potency [6] | Potency [7] | Potency [8] | Potency [9] | outcome [10]

CCCC(C)(COC(N)=O)COC(N)=O
inactive: Potency [1] | Potency [2] | outcome [3] | outcome [4] | outcome [5] | Potency [6] | Potency [7] | Potency [8] | Potency [9] | outcome [10]

O=S1(=O)OCCO1
inactive: Potency [1] | Potency [2] | outcome [3] | outcome [4] | outcome [5] | Potency [6] | Potency [7] | Potency [8] | Potency [9] | outcome [10]

CCCN1CCC[C@@H]2Cc3[nH]ncc3C[C@H]21
inactive: Potency [1] | Potency [2] | outcome [3] | outcome [4] | outcome [5] | Potency [6] | Potency [7] | Potency [8] | Potency [9] | outcome [10]

Cc1ccc2c(c1)C1CN(C)CCC1N2 (configuration not stated)
inactive: Potency [2] | outcome [3] | outcome [4] | outcome [5] | Potency [6] | activity, negative = cytotoxicity [7] 3.75% [at 19 µM] | activity change, negative = inhibition [8] 3.88% [at 19 µM] | viability change, negative = cytotoxic [9] 5.2% [at 15.8 µM] | activation [10] 8.05% [at 15.8 µM]

CC(Cl)(Cl)Cl
inactive: Potency [1] | Potency [2] | outcome [3] | outcome [4] | outcome [5] | Potency [6] | Potency [7] | Potency [8] | Potency [9] | outcome [10]

CC(C)[C@]12CC(=O)[C@H](C)[C@H]1C2
inactive: Potency [1] | Potency [2] | outcome [3] | outcome [4] | outcome [5] | Potency [6] | Potency [7] | Potency [8] | Potency [9] | outcome [10]

CC(C)[N+](C)(CCC(C(N)=O)(c1ccccc1)c1ccccc1)C(C)C
inactive: Potency [1] | Potency [2] | outcome [3] | outcome [4] | outcome [5] | Potency [6] | Potency [7] | Potency [8] | Potency [9] | outcome [10]

N#CC(Br)(Br)C(N)=O
inactive: Potency [1] | Potency [2] | outcome [3] | outcome [4] | outcome [5] | Potency [6] | Potency [7] | Potency [8] | Potency [9] | outcome [10]

Oc1ccc(Cc2ccc(O)cc2)cc1
inactive: Potency [1] | Potency [2] | outcome [3] | outcome [4] | outcome [5] | Potency [6] | Potency [7] | Potency [8] | Potency [9] | outcome [10]

C#CCOC(=O)/C=C(C)/C=C/CC(C)CCCC(C)C (configuration not stated)
inactive: Potency [2] | outcome [3] | outcome [4] | outcome [5] | Potency [6] | Potency [7] | Potency [8] | Potency [9] | outcome [10]

N[C@@H]1C[C@H]1c1ccccc1
inactive: Potency [2] | outcome [3] | outcome [4] | outcome [5] | Potency [6] | Potency [7] | Potency [8] | Potency [9] | outcome [10]

CC(C)c1ccc(O)cc1
inactive: Potency [1] | outcome [3] | outcome [4] | outcome [5] | Potency [6] | Potency [7] | Potency [9] | outcome [10]

CCC1(CC)C(=O)C=CNC1=O
inactive: Potency [1] | Potency [2] | outcome [3] | outcome [4] | outcome [5] | Potency [6] | Potency [7] | Potency [8] | Potency [9] | outcome [10]

Clc1cc2c(cc1Cl)Oc1cc(Cl)c(Cl)cc1O2
inactive: activity change, negative = cytotoxicity [1] -0.698% [at 0.275 µM] | viability change, negative = cytotoxic [2] 2.97% [at 0.281 µM] | activation [3] -0.0516% [at 0.281 µM] | activity, negative = cytotoxic [4] -0.991% [at 0.281 µM] | activation [5] -5.12% [at 0.281 µM] | activity change, negative = cytotoxicity [6] -1.54% [at 0.281 µM] | activity, negative = cytotoxicity [7] 0.49% [at 0.349 µM] | activity change, negative = inhibition [8] 16.4% [at 0.35 µM] | viability change, negative = cytotoxic [9] -6.16% [at 0.29 µM] | activation [10] 0.434% [at 0.29 µM]

CCC(=O)c1ccc(Cl)cc1
inactive: Potency [1] | Potency [2] | outcome [3] | outcome [4] | outcome [5] | Potency [6] | Potency [7] | Potency [9] | outcome [10]

Cn1c(N)nc2c3cccnc3ccc21
inactive: Potency [1] | Potency [2] | outcome [3] | outcome [4] | outcome [5] | Potency [6] | Potency [7] | Potency [8] | Potency [9] | outcome [10]

CCC(C)C(C)(COC(N)=O)COC(N)=O (configuration not stated)
inactive: Potency [1] | Potency [2] | outcome [3] | outcome [4] | outcome [5] | Potency [6] | Potency [7] | Potency [9] | outcome [10]
